Test results published in ChEMBL document CHEMBL3988442, “University of Dundee, Small-Polar-MMV Screening Library” (2021).
For some of these results: Measured potencies and affinities stand elsewhere.

How the values were obtained:
Parameters in all cases: scale not given: direction of the effect not stated beside the values
[1] = biological target: Protein translocase subunit SecA (Escherichia coli (strain K12)) (UniProt P10408); test: Assay to Identify E. coli SecA ATPase Inhibitors; type: functional; conditions: 30 µM
[2] = biological target: T1, Ubiquitin-activating enzyme e1, putative (Leishmania donovani (strain BPK282A1)) (UniProt E9BSI1); test: Leishmania donovani Ubiquitin Activating Enzyme (LdE1); type: functional; conditions: 30 µM
T1 sequence (whole entry): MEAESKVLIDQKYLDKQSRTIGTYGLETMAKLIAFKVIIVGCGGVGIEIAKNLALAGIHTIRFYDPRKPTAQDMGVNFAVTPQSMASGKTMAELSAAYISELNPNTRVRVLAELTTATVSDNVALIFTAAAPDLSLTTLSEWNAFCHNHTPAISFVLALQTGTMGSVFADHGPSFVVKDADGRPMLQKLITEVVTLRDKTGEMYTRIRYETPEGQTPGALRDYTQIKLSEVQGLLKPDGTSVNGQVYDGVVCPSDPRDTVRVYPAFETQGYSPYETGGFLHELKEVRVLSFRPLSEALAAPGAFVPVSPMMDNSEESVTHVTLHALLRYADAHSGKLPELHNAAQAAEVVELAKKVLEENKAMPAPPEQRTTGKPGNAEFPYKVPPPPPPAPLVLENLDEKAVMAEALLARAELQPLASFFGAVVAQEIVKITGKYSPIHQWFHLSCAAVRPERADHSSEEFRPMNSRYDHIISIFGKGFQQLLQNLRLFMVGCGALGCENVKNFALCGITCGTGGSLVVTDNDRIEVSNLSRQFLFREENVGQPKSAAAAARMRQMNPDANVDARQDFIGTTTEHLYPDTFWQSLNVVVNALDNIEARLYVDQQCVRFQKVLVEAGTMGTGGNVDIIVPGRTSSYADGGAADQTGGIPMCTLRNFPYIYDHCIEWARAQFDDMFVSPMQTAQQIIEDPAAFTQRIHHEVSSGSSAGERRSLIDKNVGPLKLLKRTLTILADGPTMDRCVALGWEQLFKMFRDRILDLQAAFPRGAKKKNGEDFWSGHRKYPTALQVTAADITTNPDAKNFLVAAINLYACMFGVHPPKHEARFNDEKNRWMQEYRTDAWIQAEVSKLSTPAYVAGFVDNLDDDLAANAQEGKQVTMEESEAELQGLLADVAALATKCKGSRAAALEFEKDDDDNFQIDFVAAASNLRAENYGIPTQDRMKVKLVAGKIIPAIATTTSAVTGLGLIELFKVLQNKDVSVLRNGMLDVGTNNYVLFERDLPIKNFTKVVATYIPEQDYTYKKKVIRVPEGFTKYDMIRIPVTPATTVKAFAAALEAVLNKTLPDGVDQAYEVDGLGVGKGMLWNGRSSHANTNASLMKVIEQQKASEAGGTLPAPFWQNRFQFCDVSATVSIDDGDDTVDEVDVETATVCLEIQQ

[3] = biological target: AMP-activated protein kinase, AMPK (Homo sapiens) (UniProt P54646+O43741+P54619+Q9UGJ0+Q9Y478+Q13131+Q9UGI9); test: AMP-dependent Kinase enzyme assay. An in vitro enzyme assay that detects ADP turnover that is directly proportional to AMPK activity. This uses naive AMPK that is activated during the assay with MK-8722; type: functional; conditions: 30 µM
[4] = biological target: Sialic acid-binding Ig-like lectin 9 (Homo sapiens) (UniProt Q9Y336); test: Hs-Siglec9 ALPHAscreen SOP 20170721; conditions: 10 µM
Trypanosoma cruzi = test: Trypanosoma cruzi phosphomannomutase and mannose-1-phosphate guanylyltransferase assay; type: functional; conditions: 10 µM
[5] = biological target: T2, Arginase-2, mitochondrial (Homo sapiens) (UniProt P78540); test: in vitro enzyme assay to detect the production of urea directly proportional to the activity of Arginase II; type: functional; conditions: 33.3 µM; also: in the data most compounds retested in dose-response had high values
T2 sequence (whole entry): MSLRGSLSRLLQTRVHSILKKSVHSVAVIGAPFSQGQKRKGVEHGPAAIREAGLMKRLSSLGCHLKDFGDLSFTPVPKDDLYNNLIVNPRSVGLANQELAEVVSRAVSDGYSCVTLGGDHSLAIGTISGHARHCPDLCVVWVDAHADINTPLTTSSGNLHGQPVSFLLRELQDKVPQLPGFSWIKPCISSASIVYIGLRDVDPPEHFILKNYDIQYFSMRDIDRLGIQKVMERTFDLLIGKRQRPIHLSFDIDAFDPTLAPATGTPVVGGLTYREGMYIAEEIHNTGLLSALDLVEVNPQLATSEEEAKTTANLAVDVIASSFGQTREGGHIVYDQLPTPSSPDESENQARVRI

[6] = biological target: T3, Proteasome subunit beta (Trypanosoma cruzi) (UniProt O96673); test: Trypanosoma cruzi proteasome chymotrypsin-like activity (TcProtChymo) assay.; also: in the data most compounds retested in dose-response had high values; type: functional; conditions: 9.37 µM
T3 sequence (whole entry): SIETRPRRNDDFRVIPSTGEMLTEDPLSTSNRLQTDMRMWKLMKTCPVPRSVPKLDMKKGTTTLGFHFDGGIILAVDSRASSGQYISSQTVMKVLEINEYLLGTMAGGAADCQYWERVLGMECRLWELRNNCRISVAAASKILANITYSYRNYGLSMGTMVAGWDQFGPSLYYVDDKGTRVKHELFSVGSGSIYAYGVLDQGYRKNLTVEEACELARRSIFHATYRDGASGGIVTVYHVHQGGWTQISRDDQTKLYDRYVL

Homo sapiens = organism: Homo sapiens; test: To identify inhibition of the IFN signalling (Jak-Stat) pathway via expression of an eGFP reporter gene under the control of an IFN-stimulated response element (ISRE) containing MxA promoter.; type: functional; conditions: 30 µM
[7] = biological target: T4, Tyrosyl-tRNA synthetase, putative (Trypanosoma cruzi (strain CL Brener)) (UniProt Q4DSP6); test: Trypanosoma cruzi tyrosyl tRNA synthetase (TcYRS) _High Tyrosine SOP; type: functional; conditions: 30 µM; also: in the data most compounds retested in dose-response had high values
T4 sequence (whole entry): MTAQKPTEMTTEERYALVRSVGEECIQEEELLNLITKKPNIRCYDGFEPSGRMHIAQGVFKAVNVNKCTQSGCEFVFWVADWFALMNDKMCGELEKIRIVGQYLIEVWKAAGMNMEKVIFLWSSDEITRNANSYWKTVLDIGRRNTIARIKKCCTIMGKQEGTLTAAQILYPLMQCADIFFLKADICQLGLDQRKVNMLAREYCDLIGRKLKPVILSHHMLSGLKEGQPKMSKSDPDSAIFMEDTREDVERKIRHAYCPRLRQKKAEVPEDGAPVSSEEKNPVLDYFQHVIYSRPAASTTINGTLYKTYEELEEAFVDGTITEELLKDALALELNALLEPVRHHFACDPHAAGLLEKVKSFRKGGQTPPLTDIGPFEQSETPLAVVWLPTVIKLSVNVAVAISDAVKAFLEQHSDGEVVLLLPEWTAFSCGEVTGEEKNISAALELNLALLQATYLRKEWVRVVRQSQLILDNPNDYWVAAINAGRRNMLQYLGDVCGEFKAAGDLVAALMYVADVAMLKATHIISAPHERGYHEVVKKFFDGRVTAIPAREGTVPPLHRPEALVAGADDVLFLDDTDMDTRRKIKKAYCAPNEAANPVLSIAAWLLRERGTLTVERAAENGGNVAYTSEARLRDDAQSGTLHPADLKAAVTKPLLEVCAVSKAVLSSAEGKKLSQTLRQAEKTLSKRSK

[8] = biological target: T4, Tyrosyl-tRNA synthetase, putative (Trypanosoma cruzi (strain CL Brener)); test: Trypanosoma cruzi tyrosyl tRNA synthetase (TcYRS) SOP; type: functional; conditions: 30 µM
[9] = biological target: Chromo domain-containing protein 1 (Saccharomyces cerevisiae (strain ATCC 204508 / S288c) (Baker's yeast)) (UniProt P32657); test: ScCHD-1 Enzyme Inhibition Assay; type: functional; conditions: 30 µM; also: in the data most compounds retested in dose-response had high values
Chain of Chromo domain-containing protein 1 (Saccharomyces cerevisiae (strain ATCC 204508 / S288c) (Baker's yeast)) (P32657 whole entry, the tested form may be a part): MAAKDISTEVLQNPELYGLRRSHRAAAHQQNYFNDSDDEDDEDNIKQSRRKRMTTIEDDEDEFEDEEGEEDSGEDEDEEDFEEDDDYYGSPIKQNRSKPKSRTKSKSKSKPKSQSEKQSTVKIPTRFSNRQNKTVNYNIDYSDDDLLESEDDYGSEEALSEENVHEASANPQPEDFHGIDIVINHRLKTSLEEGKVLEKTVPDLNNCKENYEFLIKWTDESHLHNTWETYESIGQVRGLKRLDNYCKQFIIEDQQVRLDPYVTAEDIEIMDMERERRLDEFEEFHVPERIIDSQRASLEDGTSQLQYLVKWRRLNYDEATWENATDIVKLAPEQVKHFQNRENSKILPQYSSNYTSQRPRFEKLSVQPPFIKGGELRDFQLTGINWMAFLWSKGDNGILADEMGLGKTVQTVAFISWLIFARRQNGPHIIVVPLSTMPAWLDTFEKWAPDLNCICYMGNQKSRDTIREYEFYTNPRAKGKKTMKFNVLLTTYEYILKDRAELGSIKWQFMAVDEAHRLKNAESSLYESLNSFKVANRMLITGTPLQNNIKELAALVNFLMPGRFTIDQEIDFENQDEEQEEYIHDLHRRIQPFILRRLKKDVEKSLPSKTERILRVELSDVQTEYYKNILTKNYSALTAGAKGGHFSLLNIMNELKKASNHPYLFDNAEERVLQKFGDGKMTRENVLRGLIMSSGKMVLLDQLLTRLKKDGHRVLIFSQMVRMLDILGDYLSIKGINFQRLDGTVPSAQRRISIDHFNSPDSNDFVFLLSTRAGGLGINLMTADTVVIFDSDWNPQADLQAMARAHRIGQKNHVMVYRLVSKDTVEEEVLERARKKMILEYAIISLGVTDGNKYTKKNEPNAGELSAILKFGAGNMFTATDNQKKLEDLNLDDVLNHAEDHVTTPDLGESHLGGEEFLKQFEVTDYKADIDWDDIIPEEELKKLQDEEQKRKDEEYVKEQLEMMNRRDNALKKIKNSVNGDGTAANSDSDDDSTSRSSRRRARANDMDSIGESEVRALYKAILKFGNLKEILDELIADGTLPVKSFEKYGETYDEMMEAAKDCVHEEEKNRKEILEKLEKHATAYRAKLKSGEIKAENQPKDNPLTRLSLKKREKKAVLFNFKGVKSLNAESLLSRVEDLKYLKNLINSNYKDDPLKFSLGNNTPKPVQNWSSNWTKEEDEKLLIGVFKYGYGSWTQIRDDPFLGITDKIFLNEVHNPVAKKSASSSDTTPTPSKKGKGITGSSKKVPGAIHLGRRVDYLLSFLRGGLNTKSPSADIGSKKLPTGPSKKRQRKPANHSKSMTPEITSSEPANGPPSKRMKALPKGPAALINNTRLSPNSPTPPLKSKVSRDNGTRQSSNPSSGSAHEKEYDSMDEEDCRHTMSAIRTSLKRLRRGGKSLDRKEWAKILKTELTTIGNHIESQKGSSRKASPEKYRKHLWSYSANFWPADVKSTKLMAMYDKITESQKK

Chain of Sialic acid-binding Ig-like lectin 9 (Homo sapiens) (Q9Y336 whole entry): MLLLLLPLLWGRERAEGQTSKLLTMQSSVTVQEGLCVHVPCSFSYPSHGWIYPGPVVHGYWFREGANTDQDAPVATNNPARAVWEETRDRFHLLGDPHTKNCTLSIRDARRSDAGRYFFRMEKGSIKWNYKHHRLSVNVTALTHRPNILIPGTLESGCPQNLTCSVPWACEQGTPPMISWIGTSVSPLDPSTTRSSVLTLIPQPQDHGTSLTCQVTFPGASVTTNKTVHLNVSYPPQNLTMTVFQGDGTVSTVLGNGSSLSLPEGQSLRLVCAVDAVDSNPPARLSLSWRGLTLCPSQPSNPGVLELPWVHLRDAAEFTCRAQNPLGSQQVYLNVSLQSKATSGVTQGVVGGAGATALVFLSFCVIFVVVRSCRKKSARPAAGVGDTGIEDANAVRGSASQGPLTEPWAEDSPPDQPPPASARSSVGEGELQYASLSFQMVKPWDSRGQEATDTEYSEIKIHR
Chain of Protein translocase subunit SecA (Escherichia coli (strain K12)) (P10408 whole entry): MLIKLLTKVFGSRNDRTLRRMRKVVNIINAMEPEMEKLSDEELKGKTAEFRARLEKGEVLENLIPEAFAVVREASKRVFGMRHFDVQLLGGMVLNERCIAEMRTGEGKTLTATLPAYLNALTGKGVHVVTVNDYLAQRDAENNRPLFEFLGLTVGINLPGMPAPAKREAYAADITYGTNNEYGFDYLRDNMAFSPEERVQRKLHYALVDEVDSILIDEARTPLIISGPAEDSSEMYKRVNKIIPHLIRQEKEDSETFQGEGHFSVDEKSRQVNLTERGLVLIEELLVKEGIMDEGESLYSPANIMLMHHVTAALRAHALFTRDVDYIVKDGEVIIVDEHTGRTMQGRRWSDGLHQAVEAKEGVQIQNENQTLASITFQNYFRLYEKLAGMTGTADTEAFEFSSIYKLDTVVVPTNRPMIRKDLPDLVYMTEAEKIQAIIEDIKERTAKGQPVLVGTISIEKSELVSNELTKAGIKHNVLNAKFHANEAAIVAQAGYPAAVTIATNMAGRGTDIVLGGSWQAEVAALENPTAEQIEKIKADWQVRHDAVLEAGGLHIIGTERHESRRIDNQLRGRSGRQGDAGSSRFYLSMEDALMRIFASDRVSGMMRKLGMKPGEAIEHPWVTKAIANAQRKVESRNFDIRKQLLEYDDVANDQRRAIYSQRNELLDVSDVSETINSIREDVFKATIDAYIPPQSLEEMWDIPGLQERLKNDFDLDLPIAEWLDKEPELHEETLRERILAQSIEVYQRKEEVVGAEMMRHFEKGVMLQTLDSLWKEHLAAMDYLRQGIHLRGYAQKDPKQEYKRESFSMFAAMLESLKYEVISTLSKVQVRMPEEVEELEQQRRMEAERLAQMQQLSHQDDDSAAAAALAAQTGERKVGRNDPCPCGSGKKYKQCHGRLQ

Row | SMILES | Percent Effect [1] [%] | Percent Effect [2] [%] | Percent Effect [3] [%] | Percent Effect [4] [%] | Percent Effect (Trypanosoma cruzi) [%] | Percent Effect [5] [%] | Percent Effect [6] [%] | Percent Effect (Homo sapiens) [%] | Percent Effect [7] [%] | Percent Effect [8] [%] | Percent Effect [9] [%]
1 | COc1cccc(C(=O)NS(=O)(=O)c2cccc(C#N)c2)c1OC | -5.72 | 10.8 | -6.64 | 1.98 | 1.58 | 2.4 | -0.539 | 0.367 | 1.98 | 13.4 | 3.98
2 | CCCN1CCC(NC(=O)NCCc2nc(CC)c(C)s2)CC1 | -5.41 | 5.41 | -6.84 | 24.7 | 4.1 | 33.3 | 8.54 | -11.4 | 9.9 | 13.4 | -9.25
3 | O=C(c1ccco1)N1CCOCC2(CCN(C3CCOCC3)C2)C1 (stereo not drawn) | -0.734 | 1.33 | -1.65 | 3.4 | -7.47 | -2.29 | 7.95 | 2.53 | 0 | 5.13 | -6.06
4 | CCn1nc(-c2ccccc2F)ccc1=O | -4.01 | 0 | -2.64 | -3.3 | -9.29 | -12.7 | 4.55 | 11.8 | -1.07 | 8.64 | -2.39
5 | Cc1cc(N2CCC(c3nnc(CN(C)C)n3C3CC3)CC2)ccn1 | -5.32 | -1.39 | 34.9 | -1.61 | -4.37 | -0.883 | 16.1 | -6.01 | 1.05 | -5.13 | -4.13
6 | CN(Cc1ccc(F)cc1)C(=O)CN1CCCC(Cn2cncn2)C1 (stereo not drawn) | -2.63 | 2.53 | 1.84 | 7.47 | 3.49 | 1.52 | -6.8 | -5.05 | 7.39 | 3.8 | -2.65
7 | Cc1ccoc1C(=O)N1CCOCC2(CCN(c3ncccn3)C2)C1 (stereo not drawn) | -3.09 | 5.41 | -4.43 | 21.7 | 5.57 | 13.2 | 9.01 | 10.4 | 7.53 | 21 | -6.03
8 | Cc1cnn(CC2CCCN2Cc2coc(-c3cccs3)n2)c1 (stereo not drawn) | -6.03 | 0 | 3.45 | -6.51 | -1.37 | 0.909 | 1.77 | 5.98 | 2.15 | 10 | -1.19
